Screen size: about 420,000 compounds; about 50,000 (12%) were called active. Inconclusive results (about 26%) are left out. The list comes from a sample in which actives are over-represented; it also holds similar structures and randomly drawn compounds. Values without a mark were called inactive. Calls follow the shape of the dose curve; as a rule, active = well fitted inhibition curve with a large enough effect; inconclusive = small, poorly fitted or top-dose-only effect; inactive = flat fitted curve, though single readings scatter.
Assay: qHTS for Inhibitors of human tyrosyl-DNA phosphodiesterase 1 (TDP1): qHTS in cells in presence of CPT; also: nearly all actives have a fitted effect of over 55% in size
Conditions: chicken DT40 Tdp1-/-;hTDP1 cells + 20 nM CPT, ATP luminescence, 48 h; series mostly up to 46.2 µM; activity change, negative = growth inhibition: at the top concentration
Summary of the method: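 Chicken DT40 Tdp1-/- cells complemented with human TDP1, 400 cells/well, exposed to compounds plus 20 nM camptothecin for at least 48 h at 37 C; viability read as ATP content by CellTiter-Glo luminescence.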
% is scaled to controls: 0 for no effect and ±100 for the full control effect; potency is read from the fitted curve at half-maximal effect.

| Compound | activity change, negative = growth inhibition | Potency |
| --- | --- | --- |
| O=C(CSc1ncccn1)N1CCCC1 | -6.15% |  |
| Cc1cc2c(=O)n(CC(=O)NCC(=O)Nc3ccc(C(C)C)cc3)cnc2s1 | 1.73% |  |
| O=C(NC(Nc1nc2ccc([N+](=O)[O-])cc2s1)(C(F)(F)F)C(F)(F)F)c1ccccc1 |  | 0.461 µM (active) |
| Cc1ccc(C)c(S(=O)(=O)N2CCN(C(=O)Nc3ccccc3)CC2)c1 | 1.6% |  |
| CCN(CC)S(=O)(=O)c1ccc(N2CC(C(=O)NCc3cccnc3)CC2=O)cc1 (centres undefined) | -1.05% |  |
| Cc1oc2c(C)c3oc(=O)c(CC(=O)N[C@@H](CC(C)C)C(=O)N[C@@H](Cc4ccccc4)C(=O)O)c(C)c3cc2c1C | 0.481% |  |
| COc1cccc(CNC(C)C(=O)Nc2ccc(S(=O)(=O)N3CCCC3)cc2)c1 (centres undefined) | -18.1% |  |
| O=C(COc1ccc2c(c1)CCC2)N1CCN(c2ccc(F)cc2)CC1 | 10.3% |  |
| Cc1nn(C)c(Cl)c1CN1CCC(n2nccc2NC(=O)C2CCCC2)CC1 | -1.25% |  |
| CC(C)Nc1nc(NCCOc2ccccc2Cl)c2sccc2n1 |  | 18.4 µM (active) |
| COc1ccc(-n2ncc3c(SCC(=O)NNC(C)=O)ncnc32)cc1 | 5.07% |  |
| O=C(CCn1c(=O)c2ccccc2n(Cc2ccc(Cl)cc2)c1=O)NCc1ccc2c(c1)OCO2 | -29.2% |  |
| Cc1ccccc1NC(=O)Cc1nc(COC(=O)c2ccc(C(F)(F)F)cc2)cs1 | -13% |  |
| Cc1cc(NC(=O)CN2C(=O)NC(C)(CCc3ccccc3)C2=O)no1 (centres undefined) | 12.3% |  |
| CCn1c(NC(=O)c2ccccc2)c(-c2cccs2)c(=O)c2ccccc21 |  | 20.6 µM (active) |
| Cc1ccn2c(=O)c(C(=O)NCCC3=CCCCC3)c(O)nc2c1 |  | 23.1 µM (active) |
| O=[N+]([O-])c1ccc(N2CCNCC2)cc1NCc1cccnc1 | -7.77% |  |
| O=C(C1CCCN(S(=O)(=O)c2cccc3nonc23)C1)N1CCN(c2ccccc2F)CC1 (centres undefined) |  | 18.4 µM (active) |
| O=C(NCCS(=O)(=O)NCc1ccc(F)cc1)c1ccccc1 | -16.7% |  |
| Cc1ccc(-n2cnc3ncnc(-c4ccccc4)c32)cc1 | 24.9% |  |
| c1ccc(Cc2ccc(OCCn3ccnc3)cc2)cc1 |  | 20.6 µM (active) |
| O=C(c1ccncc1)N1CCC2(CCCN(C(c3ccccc3)c3ccccc3)C2)CC1 |  | 16.4 µM (active) |

| Compound | activity change, negative = growth inhibition | Potency |
| --- | --- | --- |
| CCCn1c(NCc2ccc(N(CC)CC)cc2)nc2ccccc21 |  | 25.9 µM (active) |
| COc1ccc(-c2sc3ccccc3c2-c2ccc(OCCN3CCOCC3)cc2)cc1 |  | 14.6 µM (active) |
| CC(=O)Nc1ccc(NC(=O)CSCc2cnn(-c3ccccc3)c2-n2cccc2)cc1 | -0.201% |  |
| CC(C)CNS(=O)(=O)c1ccc(CCC(=O)NCc2ccc(Cl)cc2)cc1 | -12% |  |
| COC(=O)[C@@]1(Sc2ccc(C)cc2)CC(=O)N(c2cccc(SC)c2)[C@@H]1c1ccccc1 |  | 18.4 µM (active) |
| CC1=C(C(=O)N2CCOCC2)CC(CC(=O)NCc2ccco2)C(=O)N1Cc1ccc(F)cc1 (centres undefined) | -7.7% |  |
| Cc1cc(C(=O)Nc2c(C)n(C)n(-c3ccccc3)c2=O)cs1 | -15% |  |
| Cc1cccc(NC(=S)NC(=O)c2ccc(Br)o2)c1 | 0.885% |  |
| COC1C(CO)OC(n2cnc3c(=S)nc(N)[nH]c32)C1O (centres undefined) |  | 16.4 µM (active) |
| CC(=O)NN=C(C)c1ccc(NC(=O)C2CC2)cc1 | -93.7% |  |
| CCN(CC)S(=O)(=O)c1ccc(NC(=O)CN(c2cccc(F)c2)S(C)(=O)=O)cc1 | -21.7% |  |
| COc1ccc(F)cc1S(=O)(=O)NCC(c1ccc2c(c1)OCO2)N1CCN(C)CC1 (centres undefined) | -29% |  |
| CC(=O)N1c2ccc(S(=O)(=O)N3CCCC(C(=O)Nc4cccc(Cl)c4)C3)cc2CC1C (centres undefined) |  | 16.4 µM (active) |
| O=C(Cc1cccs1)Nc1cccc(-c2nc3ccccc3[nH]2)c1 | -13.9% |  |
| CC(=O)N1CCN(c2cccc(C)c2C)CC1 | 4.39% |  |
| CCCCCCCN=C(C)c1ccccc1O | 10.7% |  |
| O=C(COc1ccccc1)Nc1cc2c3c(c1)CC(=O)N3CCC2 | -29.3% |  |
| Cn1nnnc1SCCNCc1ccc(Cl)c(Cl)c1 | -1.39% |  |
| CC(C)=CCc1c(O)c(CC=C(C)C)c2occ(-c3ccc(O)cc3)c(=O)c2c1O |  | 18.4 µM (active) |
| Cc1ccc(N=C2NC(=O)c3cccc([N+](=O)[O-])c32)cc1 | -21.1% |  |
| CC1(C)CC(=O)C=C(N2CCCC2)C1 | 5.46% |  |
| CCc1ccc(CNC(=O)C2CCN(c3nn4cc(-c5ccc(F)cc5)nc4s3)CC2)cc1 | -23% |  |

| Compound | activity change, negative = growth inhibition | Potency |
| --- | --- | --- |
| COCCNc1ncnc2c1ncn2[C@H]1CN(CCN2CCOCC2)C[C@@H](CO)O1 | 6.48% |  |
| COc1ccc(OC)c(C(=O)c2ccc(C(=O)O)cc2)c1 | -7.43% |  |
| CC(C)(C)NC(=O)C(c1ccc(Cl)cc1)N(CCO)C(=O)c1snc(C(N)=O)c1N (centres undefined) |  | 13 µM (active) |
| Oc1c(C(c2ccc(F)cc2)N2CCN(Cc3ccccc3)CC2)sc2nc(-c3ccco3)nn12 (centres undefined) | -26.3% |  |
| CN1CCC(N(C)S(=O)(=O)c2ccc(NC(=O)c3cccc(C#N)c3)cc2)CC1 | -9.95% |  |
| CC(NC(=O)c1ccccc1C(=O)O)c1ccc(-n2ccnc2)cc1 (centres undefined) | 7.73% |  |
| C[n+]1cc(-c2ccccc2)oc1-c1ccccc1 | -0.284% |  |
| CCOC(=O)c1c(NC(=O)c2ccc(S(=O)(=O)N3CCCC(C)C3)cc2)sc2c1CCN(C(C)C)C2 (centres undefined) |  | 8.2 µM (active) |
| CC(C)CC(CCc1ccccc1)OS(N)(=O)=O (centres undefined) | -10.9% |  |
| O=C(C1=C(O)C(=O)N(Cc2ccccc2)C1c1ccco1)c1ccco1 (centres undefined) | -1.15% |  |
| CCc1noc(C)c1C(=O)NNC(=O)c1ccc(F)cc1 | -18.6% |  |
| O=C(CN1CCN(C(=O)c2ccco2)CC1)Nc1ccc(Cl)c(C(F)(F)F)c1 |  | 23.1 µM (active) |
| O=c1[nH]n2c(=O)c3c([nH]c2c1N=Nc1ccccc1)CCC3 | 13.8% |  |
| COc1ccc(N2CCN(C(=O)[C@@H](NC(=O)c3cc(OC)cc(OC)c3)C(C)C)CC2)cc1 |  | 14.6 µM (active) |
| COCCC(=O)N1CCC(Oc2ccc(C(=O)NCc3ccon3)cc2)CC1 | 4.81% |  |
| Cc1ccc(NC(=S)N/N=C2/CCCc3c(C)cc(C)cc32)cc1 | 4.83% |  |
| O=C(NCc1ccc(F)cc1)c1cc(C2CCCCN2C(=O)C2CCCCC2)on1 (centres undefined) |  | 18.4 µM (active) |
| C/C(N)=C(/C#N)C(=O)COC(=O)CNS(=O)(=O)c1ccc(C)cc1 | 7.08% |  |
| COCC(=O)N1CCCC(C(=O)c2ccc(C(F)(F)F)cc2)C1 (centres undefined) | -21.2% |  |
| COc1ccc(-n2c(=O)c(C)nc3cnc(N4CCOCC4)nc32)cc1 | 1.15% |  |
| O=S(=O)(c1cccs1)N1CCN(Cc2ccccc2)CC1 | -12.6% |  |
| O=C(CC1SC(N2CCOCC2)=NC1=O)Nc1ccccc1F (centres undefined) | 5.5% |  |

| Compound | activity change, negative = growth inhibition | Potency |
| --- | --- | --- |
| C/C(=N\NC(=O)CSc1nc2ccccc2c(=O)n1-c1ccccc1C)c1cccs1 |  | 23.1 µM (active) |
| CCN(CC)S(=O)(=O)c1cccc(-c2n[nH]c(=S)n2/N=C/c2ccc(C(=O)OC)cc2)c1 | -16.5% |  |
| Cc1ccc(C(=O)OC2=CC(=O)CC(C)(C)C2)cc1 | -2.38% |  |
| COCCNS(=O)(=O)c1cc(-c2nn3c(C)nnc3c3ccccc23)ccc1C | -19.3% |  |
| Cc1ccc2nc(COc3cccc(NC(=O)c4cccc(Cl)c4)c3)cc(=O)n2c1 | 5.1% |  |
| CC(=O)c1c(C)n(S(=O)(=O)c2ccc(Cl)cc2)c2ccc(NS(=O)(=O)c3ccc(Cl)cc3)cc12 |  | 10.3 µM (active) |
| Cc1ccc2nc(-c3cccc(Br)c3)cc(C(=O)Nn3cnnc3)c2c1 | 4.04% |  |
| Cc1cc(NC(=O)CSCc2nc(-c3cccc(Cl)c3)oc2C)no1 | -4.98% |  |
| NC(=O)c1ccc(-c2csnn2)cc1 | -2.39% |  |
| CC1CCN(CC(=O)Nc2nccs2)CC1 | -24.2% |  |
| COc1ccc(N=Nc2ccc(O)c(P(=O)(c3ccccc3)c3ccccc3)c2)cc1 | -16.4% |  |
| O=C(Nc1cccc(NC(=O)c2ccccc2[N+](=O)[O-])c1)c1ccccc1Cl | -11.1% |  |
| CCOc1ccc(-c2nc(N)ncc2-c2ccccc2OC)c(O)c1 |  | 20.6 µM (active) |
| O=C(NNC(=S)NCCCN1CCOCC1)c1ccncc1 | 3.15% |  |
| Cc1cc(C(=O)N2CCCC2(C)C(=O)O)c(C)o1 (centres undefined) | -14.8% |  |
| CC(C)=C1SC(N2CCN(c3cccc(C)c3)CC2)=NC1=O |  | 20.6 µM (active) |
| NC(=O)c1oc2ccccc2c1NC(=O)CS(=O)(=O)c1ccccc1 | -14.5% |  |
| CCc1cccc(NC(=O)C2CCCN(S(=O)(=O)c3ccc4[nH]c(=O)ccc4c3)C2)c1 (centres undefined) | -6.93% |  |
| CC1CCN(C(=O)c2ccc3c(=O)n4c(nc3c2)CCCCC4)CC1 | -3.88% |  |
| COc1ccccc1NC(=O)CCC(=O)OC(C)C(=O)c1ccccc1 (centres undefined) | 3.03% |  |
| COc1cccc(OCC(=O)NNC(=O)c2cnccn2)c1 | -1.97% |  |
| O=C(NCCc1ccccc1Cl)C1CCC(=O)N(CCCc2ccccc2)C1 (centres undefined) | -29.6% |  |

| Compound | activity change, negative = growth inhibition | Potency |
| --- | --- | --- |
| CNC1(c2nnnn2-c2c(C)cccc2C)CCOC(C)(C)C1 (centres undefined) | -0.779% |  |
| O=C(Oc1ccccc1)c1ccc2nccnc2c1 | 3.75% |  |
| COc1ccccc1OCC(=O)Nc1c2c(nn1-c1ccc(F)cc1)CS(=O)(=O)C2 | -5.24% |  |
| COCc1cc(C)n(CC(=O)NCC2CCCO2)c(=O)c1C#N (centres undefined) | -0.925% |  |
| CCOc1ccc(N2CC(C(=O)NCCN3C(=O)S/C(=C\c4cccnc4)C3=O)CC2=O)cc1 (centres undefined) | -15% |  |
| CCOC(=O)c1c(NC(=O)c2cc(CC)on2)sc(C(C)=O)c1C | 13.3% |  |
| Cc1ccc(SCC(=O)Nc2ccc3oc(-c4ccccc4C)nc3c2)cc1 | -26% |  |
| NC(=O)C1(Nc2ccccc2Cl)CCCC1 | 1.03% |  |
| O=c1cc(-c2ccccc2)nc(N2CCCCC2)[nH]1 | -25.1% |  |
| COc1cccc(C(=O)NNC(=O)/C=C/c2ccccc2)c1 | -5.33% |  |
| Cc1ccc(CNC(=O)Nc2nnc([C@H]3C[C@H](O)[C@@H](CO)O3)s2)cc1 | 1.01% |  |
| CN(CCO)C(=O)c1nc[nH]c1C(=O)N(C)Cc1ccccc1 | -26.5% |  |
| O=C(NCCCN1CCN(C2CCCCC2)CC1)Nc1ccccc1C(F)(F)F | 6.84% |  |
| CCOc1c(Br)cc(/C=C2\C(=O)N(CCC#N)N=C2C)cc1OC |  | 20.6 µM (active) |
| O=C(COC(=O)c1ccc2c(c1)OCCO2)NCc1ccccc1Cl | 11.6% |  |
| CCOc1cc(NC(=S)NCCCOC)c(OCC)cc1NC(=O)c1ccco1 | -14.1% |  |
| O=C(/C=C/c1ccc(Cl)cc1)N1CCN(c2ccccc2[N+](=O)[O-])CC1 | -6.66% |  |
| Cc1ccc(OCC(=O)NCCCNC(=O)c2ccco2)cc1C | 11% |  |
| COc1ccc(NC(=S)NCCNC(C)=O)cc1 | -3.51% |  |
| CC(C)(C)OC(=O)N1CCN(C(=O)c2[nH]c(C(F)(F)F)nc2-c2ccccc2)CC1 | 15.1% |  |
| OC(COc1ccccc1)CN1CCN(c2cccc(Cl)c2)CC1 (centres undefined) | -8.22% |  |

— PubChem BioAssay AID686979 (National Center for Advancing Translational Sciences (NCATS), 2013)
